Screening results: PubChem BioAssay, National Center for Advancing Translational Sciences (NCATS)
IL-1B inflam inh = inhibitors of inflammasome signaling (IL-1 beta secretion); THP-1 LPS/ATP IL-1B secretion, AlphaLISA, 16 h; hits give low values; activity change, % at 57.5 µM; 360,000 tested, 4.7% active; in the data active = activity change below about -50%; inconclusive = mostly about -30% to -49%
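THP-1 cells pretreated 1 hr with compounds (up to 57.5 uM final), then stimulated with LPS (250 ng/mL final) plus ATP (1.25 mM final); secreted IL-1B measured by AlphaLISA after 16 hr, decreased signal indicating inhibition.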
HT1080 IDH1KD tx = toxicity to HT-1080 IDH1 knockdown cells (counter line). AID 686971. HT-1080 IDH1 knockdown viability, ATP luminescence, 48 h. Potency, µM (top dose mostly 46.1 µM), for the others: top-dose activity, negative = toxicity, hits mostly cytotoxic. 360,000 tested, 2% active;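 note: potency is the fitted concentration of half-maximal effect; 0% = DMSO wells and -100% = cell-free medium wells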
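Using the IDH1-knockdown HT-1080 line run in the same batch and compound series as the NT line, viability after 48 h at 37 °C was determined by CellTiter-Glo luminescence and expressed as % activity.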
TDP1 cell noCPT = qHTS for Inhibitors of human tyrosyl-DNA phosphodiesterase 1 (TDP1): qHTS in cells in absence of CPT; DT40 Tdp1-/- hTDP1 cells, no CPT, ATP luminescence, 48 h; 420,000 tested, 15% active; AID 686978, 2013; Potency, µM (doses to about 46.2 µM), for the others: top-dose activity change, negative = growth inhibition, most hits filed as inhibitors; note: potency is the fitted concentration of half-maximal effect; nearly all actives have a fitted effect of over 55% in size
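Chicken DT40 Tdp1-/- cells stably complemented with human TDP1 were seeded at 400 cells/well with DMSO in place of 20 nM camptothecin. After compound pinning, cells grew at least 48 hr at 37 °C; viability read by CellTiter-Glo luminescence.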
HT1080NT lethal = kills 2HG-producing HT-1080-NT fibrosarcoma cells; HT-1080-NT fibrosarcoma viability, CellTiter-Glo ATP luminescence, 48 h; Potency, µM (series often up to 46.1 µM), without a hit: at the highest dose activity, negative = less viability, hits mostly cytotoxic; 360,000 tested, 1.6% active; AID 686970;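 note: NT is the 2HG producing partner of a matched IDH1 knockdown line; potency is the fitted concentration of half-maximal effect; 0% = DMSO-treated cells and -100% = media-only wells without cells; nearly all actives have a fitted effect of over 55% in size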
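750 cells/well, RPMI + 5% FBS; 2 h settle, compound pin-transfer, 48 h at 37 degrees C. CellTiter-Glo 10 min RT, luminescence. Normalized to DMSO and media-only wells.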
DT40 TDP1 CPT = growth inhibition of DT40 Tdp1-/-;hTDP1 cells with camptothecin (screen for TDP1 inhibitors). Potency, µM (top dose mostly 46.2 µM), for the others: top-dose activity change, negative = growth inhibition, usual class: inhibitors. 420,000 tested, 12% active. AID 686979. chicken DT40 Tdp1-/-;hTDP1 cells + 20 nM CPT, ATP luminescence, 48 h; note: potency is the fitted concentration of half-maximal effect; nearly all actives have a fitted effect of over 55% in size
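Cell growth measured by CellTiter-Glo luminescence after a minimum 48 h, 37 C compound exposure with 20 nM CPT in Tdp1-knockout DT40 cells stably expressing hTDP1, seeded 400/well; qHTS titration format.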
uPA generation = cell surface uPA generation inhibition; cell surface uPA generation assay, qHTS; Potency, µM (doses to about 38.3 µM), without a hit: at the highest dose activity change, negative = inhibition, most hits filed as inhibitors; 330,000 tested, 0.31% active; active = well fitted inhibition curve with a large enough effect; inconclusive = small, poorly fitted or top-dose-only effect; inactive = no such curve, though single readings can be large or run the other way; tested in mouse RAW 264.7 cells; note: potency is the fitted concentration of half-maximal effect; nearly all actives have a fitted effect of over 55% in size
* hit, by the source's call; ? = inconclusive; nt = no result shown; [ ] = dose if it differs, or a comment. An excerpt weighted towards active compounds, which were near 19% of everything screened. Unless noted, calls come from the whole dose curve; as a rule, active = well fitted curve in the direction sought with a large enough effect; inconclusive = small, poorly fitted or top-dose-only effect, or another doubt; inactive = no such curve, though single readings can be large; an effect the other way counts as inactive or inconclusive. Unless noted, % is set by controls: 0 for no effect and ±100 for the full control effect.

SMILES	IL-1B inflam inh	HT1080 IDH1KD tx	TDP1 cell noCPT	HT1080NT lethal	DT40 TDP1 CPT	uPA generation
COc1ccc2cc(CCNS(=O)(=O)c3ccc(C)cc3)c(=O)[nH]c2c1	nt	nt	9.2µM*	nt	-22.4%	nt
CCCCC#Cc1ccccc1CC(=O)Nc1ccccc1	19.7	5.1%	-72.8%	6.1%	?	12.0%
Cc1ccc(CN(C)C(=O)c2ccccc2NC(=O)c2ccccc2)o1	0.0	1.6%	-9.2%	1.6%	?	-35.4%
CC(O)(c1ccc(F)c(F)c1)c1nc(-c2ccc3ccccc3c2)cs1 (centres undefined)	0.0	?	?	?	18.4µM*	nt
CC(C)c1nc2ccc(C(=O)NCc3ccc(F)cc3)cc2o1	nt	nt	?	nt	-26.2%	nt
CCN1C=CC(=C2C(=O)c3ccccc3C2=O)C=C1	?	11.2µM*	14.6µM*	10µM*	16.4µM*	nt
CCOC(=O)c1cnn(C)c1NC(=O)c1ccc(Cl)cc1Cl	26.9	3.4%	-8.1%	-1.2%	1.5%	-3.6%
CCc1nc2ccc(C(=O)N3CCN(C(=O)c4ccco4)CC3)cn2c1N(CCC(C)C)CCN(C)C	-14.6	3.8%	2.9%	0.3%	3.8%	nt
Brc1ccc(C2=CSC3=NCCN23)cc1	-16.8	-5.7%	?	-12.6%	-27.4%	-2.2%
O=C(Cc1ccccc1)N/N=C/c1ccc([N+](=O)[O-])s1	-1.5	?	23.1µM*	?	20.6µM*	-10.5%
Cc1ccc(S(=O)(=O)Nc2ccc(C(OC(=O)c3ccccc3[N+](=O)[O-])(C(F)(F)F)C(F)(F)F)cc2)cc1	-88.1*	?	?	-13.4%	?	-23.1%
Cc1cc(C(=O)Nc2ccc(Br)cn2)sc1C	-16.5	-5.8%	-12.0%	-1.7%	-17.2%	?
COc1ccc(C2/C=C\CN(C(=O)CC(C)C)CC(=O)N2Cc2ccc(F)cc2)cc1 (centres undefined)	1.2	4.5%	?	3.9%	?	14.0%
CC(=O)c1sc(NC(=O)CCS(=O)(=O)c2ccccc2)nc1C	-22.9	?	5.8µM*	-8.6%	5.17µM*	4.7%
O=C(CSc1cn(CCNC(=O)c2cccc(C(F)(F)F)c2)c2ccccc12)Nc1ccc2c(c1)OCCO2	nt	nt	?	nt	23.1µM*	nt
Cc1ccccc1C#N	11.3	3.0%	10.0%	6.6%	-0.1%	19.0%
O=C(Nc1ccc(Br)cn1)c1ccc(Br)s1	16.8	?	25.9µM*	-14.6%	?	-10.6%
CN(C)CCCNc1c2c(nc3ccccc13)CCC2	-68.7*	-18.8%	14.6µM*	-28.8%	?	16.7%
Cc1cc(C)nc(Nc2nc3ccccc3s2)n1	81.0	12.2%	0.5%	10.8%	10.1%	2.7%
COC(=O)c1ccccc1NC(=O)c1ccc2c(Cl)c3c(nc2c1)CCCC3	nt	nt	4.5%	nt	1.8%	nt
CC(C)c1ccc(NC(=O)CSc2nc3ncccc3[nH]2)cc1	15.7	-1.8%	25.9µM*	-24.9%	?	-19.8%
COc1cccc(-c2nc(-c3ccc(NC(=O)c4ccncc4)cc3)no2)c1	34.3	5.2%	10.3µM*	10.1%	9.2µM*	3.5%
CC(CC(=O)Nc1ccc2c(c1)c(=O)n(C)n2-c1cccs1)c1ccccc1 (centres undefined)	28.3	4.11µM*	11.6µM*	?	13µM*	nt
O=C(CSc1ccc([N+](=O)[O-])cc1)Nc1ccccc1N1CCOCC1	?	-0.6%	20.6µM*	-8.2%[9.24 µM]	?	12.2%
CCCCNC(=O)C1CCC(CNS(=O)(=O)c2ccc(Cl)cc2)CC1 (centres undefined)	nt	nt	-10.0%	nt	-10.8%	nt
SMILES	IL-1B inflam inh	HT1080 IDH1KD tx	TDP1 cell noCPT	HT1080NT lethal	DT40 TDP1 CPT	uPA generation
COc1ccc(/C=N/NC(=O)c2cccnc2)cc1COc1ccc([N+](=O)[O-])cc1	nt	6.51µM*	2.59µM*	?	2.59µM*	-9.7%
O=C(O)C1CCCN(S(=O)(=O)c2ccc(Br)s2)C1 (centres undefined)	-2.7	?	-7.1%	14.8%	2.4%	-0.6%
O=C(Nc1cccc(F)c1)C1CCN(c2nc3ccccc3[nH]2)CC1	nt	nt	?	nt	23.1µM*	nt
O=C(CSc1nc2c(sc3ccccc32)c(=O)n1CCCN1CCCC1)NCc1ccco1	-70.2*	?	-10.4%	?	2.8%	-15.5%
O=C(CSc1nnc(COc2cccc3cccnc23)o1)N1CCc2ccccc21	20.1	1.26µM*	2.31µM*	2.24µM*	2.06µM*	4.3%
Cc1ccc(SCc2nc(-c3ccc(C(=O)NCc4ccc(Cl)cc4)cc3)oc2C)cc1	nt	nt	9.2µM*	nt	14.6µM*	nt
O=C1CC(c2nc(-c3cccc(Cl)c3)no2)CN1c1ccc2c(c1)OCCO2 (centres undefined)	nt	nt	-8.7%	nt	-12.5%	nt
C=CCN(C)CC/C=C1\c2ccccc2CSc2ccccc21	-18.0	-26.2%	?	?	?	-0.8%
Cc1ccc(S(=O)(=O)c2[nH]c(-c3ccccc3)nc2SCC(N)=O)cc1	nt	nt	-1.6%	nt	4.0%	nt
Cc1cnc(CN(C)C(=O)C2CCC(=O)N(CCc3ccc(Cl)cc3)C2)[nH]1 (centres undefined)	-0.4	1.2%	5.8%	3.4%	-1.7%	nt
O=C(c1ccccn1)N1CCCC(N2CCN(c3cccc(C(F)(F)F)c3)CC2)C1 (centres undefined)	7.0	-4.5%	14.6µM*	-9.6%	?	-8.4%
CN(c1nccc(=O)[nH]1)C1CCN(c2nc3ccccc3n2Cc2ccc(F)cc2)CC1	nt	nt	?	nt	-3.9%	nt
Fc1cc2[nH]c(=S)[nH]c2c(Br)c1N1CCSCC1	-4.7	?	-23.0%	-29.1%	?	1.6%
Cc1ccc(C(=O)N(c2ccc(C)cc2)S(=O)(=O)c2ccc(Cl)cc2)cc1	nt	nt	23.1µM*	nt	?	nt
CCCCOc1ccc(C(=O)NCC(=O)NCC(=O)OCC)cc1	20.3	-3.4%	?	-11.2%	16.4µM*	-5.3%
CCC1C(=O)NCCN1Cc1ccc2c(c1)CN(Cc1cccn1-c1ccc(Cl)cn1)CCO2 (centres undefined)	nt	nt	?	nt	8.3%[9.04 µM]	nt
CCc1nc2ccc(C(=O)Nc3cccc(NS(C)(=O)=O)c3)cn2c1N(C)C(=O)Cc1ccccc1	-87.4*	0.0%	2.6%	16.9%	-20.6%	nt
